Screening results from PubChem.
Only some compounds are listed: those with a hit (about 4.6% of all), similar ones and a draw of the others.
GAA850 FXN act – increases GAA850 frataxin promoter reporter activity | HEK293 lucGAA850 FXN promoter luciferase reporter, 24 h; percent of 10 µM SAHA response | activation, % at 6 µM | 360,000 tested, 0.56% active | AID 540364;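 active = activation above the average of all compounds screened plus 3 SD, cutoff fixed separately per campaign, cut at about 7.5% in these data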;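 also: 0% = DMSO wells and 100% = 10 µM SAHA wells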
HSF1 activator – increases HSF-1 driven luciferase reporter signal; NIH3T3-HGL HSF-1 luciferase reporter, MG132, 8 h; 100% = twice DMSO control signal; activation, % at 9 µM; 300,000 tested, 1.7% active;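 active = mean replicate activation of at least 50% with a set share of replicates each reaching 50%; inconclusive = only one of those two conditions met; inactive = mean below 50% and too few replicates reaching it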;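 also: 0% = median of the neutral control wells and 100% = twice that signal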
HSF1 inhib – HSF1 inhibition. NIH3T3-HGL HSE-luciferase, MG132-induced, luminescence 8 h; hits give low values. 300,000 tested, 0.77% active. activity change, negative = inhibition, % at 7.5 µM (by protocol);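 active = more than half of replicate wells show activity change below -50%, luminescence cut by over half; inconclusive = some wells, but at most half, below -50%; inactive = no replicate well below -50%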;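 also: luciferase reports HSF-1 transcriptional activity via heat shock element; 0% = median of DMSO wells and -100% = zero luminescence signal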
AHR activator – activates the human aryl hydrocarbon receptor; activation, % at 5 µM; AID 2796; AHR-responsive luciferase reporter cells, luminescence; P35869; 320,000 tested, 2.5% active; in the data active = activation above about 47%;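 also: 0% = vehicle wells and 100% = reference agonist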
Target sequence (P35869 whole entry, looked up): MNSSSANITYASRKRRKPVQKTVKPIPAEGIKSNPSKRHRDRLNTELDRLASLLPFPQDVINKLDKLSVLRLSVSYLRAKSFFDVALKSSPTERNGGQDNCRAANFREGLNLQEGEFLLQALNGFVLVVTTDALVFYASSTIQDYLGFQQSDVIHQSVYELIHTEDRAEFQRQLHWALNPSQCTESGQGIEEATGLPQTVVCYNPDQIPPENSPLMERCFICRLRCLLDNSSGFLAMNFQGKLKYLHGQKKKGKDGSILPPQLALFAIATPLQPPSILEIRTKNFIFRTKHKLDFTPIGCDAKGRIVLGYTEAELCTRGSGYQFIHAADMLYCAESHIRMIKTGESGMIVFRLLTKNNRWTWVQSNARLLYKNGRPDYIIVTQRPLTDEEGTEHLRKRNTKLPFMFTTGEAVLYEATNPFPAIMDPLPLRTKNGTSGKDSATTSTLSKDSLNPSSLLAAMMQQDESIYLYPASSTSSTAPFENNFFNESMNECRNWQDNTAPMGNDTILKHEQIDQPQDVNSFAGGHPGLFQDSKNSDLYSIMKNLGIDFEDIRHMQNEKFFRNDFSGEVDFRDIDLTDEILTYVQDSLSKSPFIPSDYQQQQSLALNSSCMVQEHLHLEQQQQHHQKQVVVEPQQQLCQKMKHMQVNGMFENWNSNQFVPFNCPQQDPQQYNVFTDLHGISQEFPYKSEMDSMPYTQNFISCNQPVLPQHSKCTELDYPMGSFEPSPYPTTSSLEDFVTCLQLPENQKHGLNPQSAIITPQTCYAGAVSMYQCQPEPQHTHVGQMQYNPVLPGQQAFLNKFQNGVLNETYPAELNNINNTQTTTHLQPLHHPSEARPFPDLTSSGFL
Starred values were filed as active, the others as inactive; ? = inconclusive; nt = not tested or not shown.

SMILES	GAA850 FXN act	HSF1 activator	HSF1 inhib	AHR activator
CNC(=S)N1N=C(c2ccc(OC)cc2)CC1c1ccccc1Cl (configuration not stated)	2.3	8.9	-4.9	12.0
COc1ccc(CN2CCSCC2)c(OC)c1C	1.8	-2.3	-10.1	nt
CC(C)CC(=O)N1CCN(c2ccc([N+](=O)[O-])c(NCc3ccccc3)c2)CC1	1.0	9.6	7.0	47.8*
COc1ccc(/C=C2\SC(=Nc3ccccc3)NC2=O)cc1	nt	-10.8	-6.8	nt
[N-]=[N+]=NC(c1ccccc1)c1nc2ccccc2[nH]c1=O (configuration not stated)	3.7	7.7	-8.9	10.2
CC(C)COP(=O)(c1ccc(N(C)C)cc1)C(Nc1ccccc1)c1ccccc1 (configuration not stated)	2.3	18.0	6.4	-1.2
COc1cc2c(cc1NC(=O)CCC(=O)O)oc1ccccc12	0.4	11.1	-6.9	11.8
Nc1nc(NCc2ccccc2)nc(Nc2ccc(F)cc2)c1[N+](=O)[O-]	2.9	7.7	-4.8	103.3*
COc1ccc(C(CNC(=O)C(C)Oc2ccc(Br)cc2)N2CCOCC2)cc1 (configuration not stated)	1.2	5.2	2.2	49.3*
O=C(Nc1ccccc1N1CCOCC1)c1ccc([N+](=O)[O-])cc1	0.7	-5.1	-4.0	-0.1
c1ccc(CCNc2nc3ccccc3s2)cc1	5.8	55.9*	27.2	8.5
CC(C)CNC(=S)N(CCN(C)C)Cc1cc2cc3c(cc2[nH]c1=O)OCO3	0.0	-8.8	1.1	27.9
COc1ccc(CCN(C)CCc2ccc(OC)c(OC)c2)cc1OC	1.6	-3.1	-2.0	-2.9
O=C(CCc1ccccc1)c1ccc2c(c1)OCCCO2	2.5	?	27.0	4.8
COc1cccc2c1nc(C)c1cc(C)oc12	1.0	23.2	4.8	62.1*
Cc1cccc(/C=C(\C(=O)C(=O)O)c2ccc3ccccc3n2)c1	3.6	13.5	26.0	15.3
CCCC(=O)Nc1ccc2oc(-c3ccncc3)nc2c1	1.8	-38.3	-19.7	-1.9
CN(C(=O)COC(=O)c1ccccc1NC(=O)c1ccco1)C1CCS(=O)(=O)C1 (configuration not stated)	1.5	5.2	-3.5	1.3
COc1ccccc1NC(=O)c1cc(Br)ccc1Cl	0.0	-6.4	7.7	65.4*
N/C(=N\OC(=O)c1ccccc1Cl)c1cccc([N+](=O)[O-])c1	5.9	33.2	24.2	17.2
O=C(O)c1ccc(Nc2nc(-c3cccnc3)cs2)cc1	3.8	16.7	3.2	6.0
CCCN(CCC)CCNC(=O)c1cc2c(=O)n(CC)c3ccccc3c2s1	-0.4	-19.4	-6.4	8.0
N/C(=N\OC(=O)c1ccc(Cl)cc1Cl)c1ccccn1	-6.9	-74.3	-65.1*	6.8
COc1ccc(N(CC(=O)NCc2ccc(F)cc2)C(=O)Cn2nnc(-c3ccc(C)o3)n2)cc1OC	-1.9	-89.8	-87.0*	0.8
O=c1[nH]c(COc2ccc(Cl)cc2Br)nc2ccccc12	5.4	60.6*	39.3	27.1
SMILES	GAA850 FXN act	HSF1 activator	HSF1 inhib	AHR activator
Cc1ccc(-n2ncc3ccccc3c2=O)cc1Cl	2.2	88.2*	74.7	8.0
COc1cc(/C=C(\C#N)C(=O)N2CCOCC2)ccc1OCc1ccccc1	2.3	16.3	15.2	-0.4
CCCCC(=O)Nc1ccc(NC(=O)c2ccc(C)c([N+](=O)[O-])c2)cc1OC	1.7	4.6	-1.1	71.9*
COc1ccccc1C(=O)NC(=O)COc1cc(Cl)ccc1Cl	2.1	-3.4	1.5	4.4
COc1ccc(CC(C)Nc2cccc(SC)c2)cc1 (configuration not stated)	0.2	-68.3	-58.9*	nt
COc1ccc(-c2nc3ncccn3c2Br)cc1	4.6	27.7	13.0	29.4
O=S(=O)(c1ccccc1)c1ncc(C(F)(F)F)cc1Cl	-0.7	?	46.3	nt
O=C1C(Cc2ccccc2)Nc2ncnc(N3CCN(c4ccccc4)CC3)c2N1Cc1ccccc1 (configuration not stated)	0.7	-74.7	-66.9*	3.5
CN(CC(=O)Nc1ccc(OC(F)(F)F)cc1)C(=O)c1ccc(N2CCCC2=O)cc1	0.3	nt	nt	-4.5
COc1ccccc1C1=NN(C(=S)Nc2ccccc2)C(c2ccco2)C1 (configuration not stated)	2.0	52.2*	41.6	6.6
Cc1[nH]n(-c2ccccc2)c(=O)c1/C=N/N1C(=O)c2ccc3c4c(ccc(c24)C1=O)CC3	1.0	74.9*	34.1	15.4
COc1cc(CNC2CCCC2)cc(OC)c1	-0.3	59.3*	27.7	-2.2
CC1(C)Cc2nc(NCCN3CCOCC3)c(C#N)cc2CO1	-0.7	102.6*	42.5	0.6
N=c1n(CC(=O)c2ccc(Br)s2)c2ccccc2n1Cc1ccccc1	-2.4	25.6	15.9	71.3*
COc1ccc(OC)c(C2C(C(=O)Nc3cccnc3)=C(C)NC3=C2C(=O)CCC3)c1 (configuration not stated)	1.9	28.9	6.3	0.8
Cc1cc(C)cc(OCc2ccc(C(=O)NN)o2)c1	0.0	7.0	-0.1	78.9*
COc1ccc(C(=O)Nc2cc(OC)c(Cl)cc2Cl)cc1	1.6	0.5	4.6	49.6*
c1csc(-c2cnc3ccccc3n2)c1	4.2	52.8*	11.0	13.4
COc1ccccc1NC(=S)N/N=C/c1ccc(O)cc1	6.9	81.0*	40.3	18.8
O=[N+]([O-])c1ccc2c(c1)C(N1CCOCC1)/C(=C/COc1ccc3ccccc3c1Br)O2 (configuration not stated)	0.2	9.8	3.7	7.3
CN(C)c1ccc(NC(=O)c2sc(SCC(=O)Nc3nccs3)nc2N)cc1	7.2	31.8	17.3	78.1*
O=c1c2ccccc2nnn1COc1cccc(Cl)c1	2.3	73.6*	55.3	3.6
C(=C1/CCCC2=C1Nc1ncnn1C2c1ccccc1)/c1ccccc1 (configuration not stated)	nt	90.1*	53.1	-0.8
O=C1CN(C(=O)CSc2nc(-c3ccccc3)cs2)c2ccccc2N1	-0.1	47.6	16.4	58.2*
O=C1NC(=O)/C(=C\c2ccccc2OCc2ccc([N+](=O)[O-])cc2)N1	2.2	24.9	21.7	72.0*
SMILES	GAA850 FXN act	HSF1 activator	HSF1 inhib	AHR activator
Nn1cnnc1SCC(=O)N1CCc2ccccc2C1	0.3	nt	nt	7.7
CCNC(=S)N(CCc1ccccc1C)Cc1cc2cc(OC)c(OC)cc2[nH]c1=O	-2.7	5.0	1.2	57.1*
O=S(=O)(O)c1ccc(NN=Cc2ccccc2O)cc1	-0.2	nt	nt	nt
N#Cc1c(SCC(=O)O)nc(-c2ccccc2)c2c1CCCC2	-3.0	-6.9	-3.6	-2.1
Cc1ccc2c(c1)N(CC(=O)NC1CCCCC1)C(=O)c1cccnc1O2	0.2	1.4	-7.7	-0.8
O=C(COc1ccc2c3c(c(=O)oc2c1)CCCC3)NCCCN1CCCC1=O	1.3	-12.9	0.5	-5.9
CCOc1ccc(NC(=O)COC(=O)c2c(OC)cccc2OC)cc1	-1.1	6.7	-1.9	3.2
